# In PubChem BioAssay (NCATS):
# “And” between values parts separate entries of the source, which are not always exact repeats. Equal values may be shown once. Inconclusive results are not listed. Entries that show only a call come without a potency. More than one record can exist for a structure, and the calls need not agree. The source made the active and inactive calls. Calls follow the shape of the dose curve; as a rule, active = well fitted cell-killing curve with a large enough effect; inconclusive = small, poorly fitted or top-dose-only effect, or effect the other way; inactive = no such curve, though single readings can be large or run the other way.
# How the values were obtained:
# [1] = Viability qHTS for spleen associated tyrosine kinase inhibitor (SYKi) naive MV4-11 cells (AID 1963823); also: nearly all actives have a fitted effect of over 40% in size
# Outline: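 SYKi-naive MV4-11 AML cells, 500 per well, were exposed to library compounds for 72 hr at 37 C, 5% CO2. Viability was then read by CellTiter-Glo luminescence after 10 min at room temperature.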
# [2] = Viability qHTS for spleen associated tyrosine kinase inhibitor (SYKi) drug resistant MV4-11 cells (AID 1963824); also: nearly all actives have a fitted effect of over 35% in size
# Outline: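 SYK inhibitor-resistant MV4-11 AML cells, 500 per well, added to predispensed compounds and incubated 72 hr at 37 C, 5% CO2. Viability measured by CellTiter-Glo luminescence after 10 min at room temperature.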
# Potency is read from the fitted curve at half-maximal effect.
SMILES,Potency [1],Potency [2],viability (% of control) [1],"viability, % of control [2]"
C[C@@H](Oc1cc(-n2cnc3ccc(OC4CCN(C)CC4)cc32)sc1C(N)=O)c1ccccc1C(F)(F)F,0.0184 µM (active),0.0092 µM (active),–,–
CC1CCC2(C=O)C(CO)=CCCC2C1(C)CC(=O)O (configuration not stated),inactive,inactive,–,–
CCN=C1N[C@@H]2[C@@H](O)[C@H](O)[C@@H](CO)O[C@@H]2S1,inactive,inactive,–,–
CCCCOc1ccc(C(=O)CCN2CCCCC2)cc1,21.1 µM (active),16.8 µM (active),–,–
CC(=C\C(C)O)/C=C(\C)C(=O)CC1CC(CC(N)=O)CC(=O)O1 (configuration not stated),inactive,inactive,–,–
CCCc1cc(C)[nH]c(=O)c1CNC(=O)c1cc(-c2ccnc(N3CCN(C)CC3)c2)cc2c1cnn2C(C)C,14.8 µM (active),11.8 µM (active),–,–
C/C(=C\CCC(C)C1CC(O)C2(C)C3CCC4C(C)(C)C(OC5OCC(O)C(O)C5O)CCC45CC35CC(O)C12C)C(=O)O (configuration not stated),inactive,inactive,–,–
Cc1c[nH]c2nccc(Oc3c(F)cc(Nc4cc(Cl)nc(N)n4)cc3F)c12,0.517 µM (active),0.731 µM (active),–,–
CC1=CC(=O)CC(C)(C)C1(O)CCC(C)O (configuration not stated),inactive,inactive,–,–
COc1cc(C2Oc3c(OC)cc(CCCO)cc3C2CO)ccc1O[C@H]1O[C@H](C)[C@@H](O)[C@H](O)[C@@H]1O (some centres not stated),inactive,inactive,–,–
COc1cc(-c2cccc(O)c2)cc2c1OCO2,inactive,inactive,–,–
C=C[C@]1(C)C[C@H](O)[C@@H]2[C@H](OC(=O)[C@@H]2C)C1/C(C)=C/O[C@@H]1O[C@H](CO)[C@@H](O)[C@H](O)[C@H]1O (some centres not stated),inactive,inactive,–,–
COC(=O)c1c(C)cc(OC(=O)c2c(C)cc(OC)cc2OC)cc1O[C@@H]1O[C@H](CO)[C@@H](O)[C@H](O)[C@H]1O,inactive,inactive,–,–
C/C=C1/CC2C(=O)Nc3cc(O)c(OC)cc3C(=O)N2C1 (configuration not stated),16.1 µM (active),14.3 µM (active),–,–
N#C[C@@H]1C[C@H](F)CN1C(=O)CNC1[C@H]2CN(C(=O)c3ccc(F)cc3)C[C@@H]12 (some centres not stated),inactive,inactive,–,–
CNc1cc2c(Nc3cccc(Br)c3)ncnc2cn1,18.4 µM (active),23.1 µM (active),–,–
CC1(C)SC2C(NC(=O)[C@H](C(=O)O)c3ccsc3)C(=O)N2C1C(=O)O (some centres not stated),inactive,inactive,–,–
C=C1C(O)CC2C(C(=O)O)=COC(O[C@@H]3O[C@H](COC(=O)/C=C/c4ccc(O)cc4)[C@@H](O)[C@H](O)[C@H]3O)C12 (some centres not stated),inactive,inactive,–,–
Cc1cc(C)c(CNC(=O)c2cc(-c3ccc(CN4CCOCC4)cc3)cc3c2cnn3C2CCCC2)c(=O)[nH]1,inactive,inactive and 14.8 µM (active),–,–

SMILES,Potency [1],Potency [2],viability (% of control) [1],"viability, % of control [2]"
CCOC(=O)C1=CCCCC1S(=O)(=O)Nc1ccc(F)cc1Cl (configuration not stated),20.9 µM (active),16.6 µM (active),–,–
COc1cc(-c2cc(-c3cccc(O)c3)cnc2N)cc(OC)c1OC,11.6 µM (active),9.2 µM (active),–,–
CO[C@H]1/C=C/C=C/C=C/C[C@H](OC(=O)[C@@H](C)NC(=O)C2CCCCC2)[C@H](C)[C@@H](O)/C(C)=C/CCc2cc(O)cc(c2)NC(=O)C1,0.0968 µM (active),0.109 µM (active),–,–
COC1=CC(=O)CC(C)C12Oc1cc(OC)cc(O)c1C2=O (configuration not stated),inactive,inactive,–,–
NC(=O)C(O[C@@H]1O[C@H](CO[C@@H]2O[C@H](CO)[C@@H](O)[C@H](O)[C@H]2O)[C@@H](O)[C@H](O)[C@H]1O)c1ccccc1 (some centres not stated),inactive,inactive,–,–
C=C1CC[C@H]2[C@@](C)(CCC[C@@]2(C)C(=O)O)[C@@H]1CCC(C)CCO (some centres not stated),inactive,inactive,–,–
O=C(/C=C/c1ccc(O)cc1)O[C@H]1[C@@H]2C=CO[C@@H](O[C@@H]3O[C@H](CO)[C@@H](O)[C@H](O)[C@H]3O)[C@@H]2[C@@]2(CO)O[C@@H]12,inactive,inactive,–,–
O=c1cc[nH]c(=S)[nH]1,inactive,11.9 µM (active),–,–
CC1CCC2C(C(=O)O)=COC(O[C@@H]3O[C@H](CO)[C@@H](O)[C@H](O)[C@H]3O)C12 (some centres not stated),inactive,16.1 µM (active),–,–
C/C=C/c1ccc(O[C@@H]2O[C@H](CO)[C@@H](O)[C@H](O)[C@H]2O)c(OC)c1,inactive,inactive,–,–
C/C=C/C=C/C=C/C(=O)O[C@@H]1[C@@H](OC)C2=C(C(=O)N(C(C)C(=O)O)C2)[C@@]2(C)CCCC(C)(C)[C@H]12 (some centres not stated),inactive,inactive,–,–
NC1CCC(Nc2cc(-c3cccc(NCc4cccc(F)c4)n3)c(Cl)cn2)CC1 (configuration not stated),0.146 µM (active),0.116 µM (active),–,–
Cc1nnc(-c2sc(NC(=O)[C@H](C(C)C)n3c(=O)[nH]c4ccccc4c3=O)nc2C)o1,inactive,inactive,–,–
CC(=O)CC(=O)Nc1ccc(Cl)c(C(F)(F)F)c1,9.2 µM (active),14.6 µM (active),–,–
COc1c(C)c(C(=O)c2ccc(N)c(C(=O)O)c2)n2ccccc12,inactive,inactive,–,–
CC(=O)OC(C)C(C)(O)C(=O)O[C@@H]1CC[C@]2(C)CC(=O)C(=C(C)C)C[C@H]2[C@]1(C)OC(C)=O (some centres not stated),5.63 µM (active),inactive,–,–
CC(=O)N1CCN(NC(=O)c2ccc(F)cc2)CC1,inactive,inactive,–,–
CC1(C)CC[C@]2(C(=O)O[C@@H]3O[C@H](CO)[C@@H](O)[C@H](O)[C@H]3O)CC[C@]3(C)C(=CCC4[C@@]5(C)CC[C@H](O[C@@H]6O[C@H](C(=O)O)[C@@H](O[C@@H]7O[C@H](CO)[C@@H](O)[C@H](O)[C@H]7O)[C@H](O)[C@H]6O[C@@H]6O[C@H](CO)[C@@H](O)[C@H](O)[C@H]6O)C(C)(C)C5CC[C@]43C)C2C1 (some centres not stated),–,–,93% [at 9.25 µM] (inactive),104% [at 9.25 µM] (inactive)
CC1(C)C(O)CCC2(C)C1C(O)C=C1COC(=O)C12O (configuration not stated),inactive,inactive,–,–

SMILES,Potency [1],Potency [2],viability (% of control) [1],"viability, % of control [2]"
OC[C@H]1O[C@@H](OC(CCCCc2ccc(O)cc2)CCc2ccc(O)cc2)[C@H](O)[C@@H](O)[C@@H]1O (some centres not stated),inactive,inactive,–,–
CCOC(=O)c1c(C)nn(-c2cccc([N+](=O)[O-])c2)c1C,inactive,inactive,–,–
C[C@@H]1O[C@@H](O[C@H]2[C@H](O[C@H]3[C@H](O)[C@@H](C(=O)O)O[C@@H](O[C@H]4CC[C@@]5(C)C(CC[C@]6(C)C5CC[C@]57OC[C@@]8(CCC(C)(C)CC85)[C@H](O)C[C@]76C)C4(C)C)[C@@H]3O[C@@H]3O[C@H](CO)[C@@H](O[C@@H]4OC[C@@H](O)[C@H](O)[C@H]4O)[C@H](O)[C@H]3O)O[C@H](CO)[C@H](O)[C@@H]2O)[C@H](O)[C@H](O)[C@H]1O (some centres not stated),–,–,77.6% [at 9.25 µM] (inactive),94.7% [at 9.25 µM] (inactive)
OC[C@H]1O[C@@H](OCc2ccccc2)[C@H](O[C@@H]2OC[C@@H](O)[C@H](O)[C@H]2O)[C@@H](O)[C@@H]1O,inactive,inactive,–,–
CCN(CC)C(=O)C(c1ccccc1)N1CCN(c2ccc(NC(=O)c3ccccc3-c3cccnc3)cc2F)CC1 (configuration not stated),inactive,inactive,–,–
CC(C)c1nc(-c2ccc(NC(=O)Nc3cccc(C(F)(F)F)c3)c3ccccc23)c2c(N)nccn12,0.366 µM (active),0.411 µM (active),–,–
Cc1c(-c2ccc(O)cc2)n(Cc2ccc(OCCN3CCCCCC3)cc2)c2ccc(O)cc12,18.8 µM (active) and 8.33 µM (active),23.7 µM (active) and 9.34 µM (active),–,–
CC(=O)C=C=C1C(C)(C)CC(O)CC1(C)O[C@@H]1O[C@H](CO[C@H]2OC[C@](O)(CO)[C@H]2O)[C@@H](O)[C@H](O)[C@H]1O (some centres not stated),inactive,inactive,–,–
C[C@]1(OC(=O)/C=C\c2ccc(O)cc2)C[C@@H](O)[C@]2(O)C=CO[C@@H](O[C@@H]3O[C@H](CO)[C@@H](O)[C@H](O)[C@H]3O)C12 (some centres not stated),inactive,inactive,–,–
Cc1occc(=O)c1O[C@@H]1O[C@H](COC(=O)CC(C)(O)CC(=O)O)[C@@H](O)[C@H](O)[C@H]1O (some centres not stated),inactive,inactive,–,–
Nc1ccc(-c2cnc(N)c(-c3ccc(Cl)cc3)c2)cn1,5.8 µM (active),8.2 µM (active),–,–
O=C(Nc1ncc(SCCN2CCCC2)s1)C1(c2ccc(S(=O)(=O)C3CC3)cc2)CC1C1CCCCC1 (configuration not stated),8.2 µM (active),8.2 µM (active),–,–
CC1OC(OC2C(OC3C(O[C@H]4CC[C@@]5(C)C(CC[C@]6(C)C5C(=O)C=C5C7CC(C)(C)CC(O)[C@]7(C)CC[C@]56C)C4(C)C)OC(C(=O)O)C(O)C3O)OCC(O)C2O)C(O)C(O)C1O (some centres not stated),–,–,54.7% [at 9.25 µM] (inactive),71.2% [at 9.25 µM] (inactive)
COC(=O)C1=CO[C@@H](O[C@@H]2O[C@H](CO)[C@@H](O)[C@H](O)[C@H]2O)[C@@H]2[C@@H](C(=O)O)CC[C@H]12,inactive,inactive,–,–
CC(CCC1(O)OC2CC3C4CCC5CC(O[C@@H]6O[C@H](CO)[C@@H](O)[C@H](O)[C@H]6O[C@@H]6O[C@@H](C)[C@H](O)[C@@H](O)[C@H]6O)C(O)CC5(C)C4CCC3(C)C2C1C)CO[C@@H]1O[C@H](CO)[C@@H](O)[C@H](O)[C@H]1O (some centres not stated),–,–,87.7% [at 9.25 µM] (inactive),109% [at 9.25 µM] (inactive)
O=C(Cc1ccc(Cl)cc1)Nc1cnccc1C(=O)O,inactive,inactive,–,–
C/C=C1\[C@H](O[C@@H]2O[C@H](CO)[C@@H](O)[C@H](O)[C@H]2O)OC=C(C(=O)OC)[C@H]1CC(=O)O,inactive,inactive,–,–
CC(C)CC(=O)O[C@@H]1O[C@H](CO)[C@@H](O[C@H]2O[C@H](C)[C@@H](N[C@H]3C=C(CO)[C@@H](O[C@H]4O[C@H](CO)[C@@H](O[C@H]5O[C@H](CO)[C@@H](O[C@H]6O[C@H](CO)[C@@H](O)[C@H](O)[C@H]6O)[C@H](O)[C@H]5O)[C@H](O)[C@H]4O)[C@H](O)[C@H]3O)[C@H](O)[C@H]2O)[C@H](O)[C@H]1O,–,–,82.5% [at 9.25 µM] (inactive),101% [at 9.25 µM] (inactive)
